HEK cytotox – Cytotoxic Profiling in HEK 293 Cell Line of Diverse Libraries Using Quantitative High-Throughput Screening; hit rate 6.6% among 94,000; Potency, µM (highest dose often 115 µM), hits mostly inhibitors; AID 1345083, 2018; HEK 293 viability, ATP luminescence (CellTiter-Glo), 48-72 h; further: nearly all actives have a fitted effect of over 60% in size
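HEK 293 cells seeded at 250 cells/well were exposed to compound for 48 or 72 hr at 37 degree Celsius. Viability taken as ATP content by CellTiter-Glo luminescence.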
hNpr1 antagonist – Natriuretic polypeptide receptor (hNpr1) antagonism - Primary qHTS | Potency, µM (doses to about 46.3 µM), actives largely listed as inhibitors | hit rate 1.6% among 76,000 | AID 1347048, 2019 | HEK293 hNpr1 GloSensor cGMP, ANP-stimulated luminescence | Atrial natriuretic peptide receptor 1 (Homo sapiens), P16066; calls by dose curve; further: nearly all actives have a fitted effect of over 60% in size
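Compound pre-incubated 30 min at room temperature on GloSensor-loaded HEK293 cells stably carrying hNpr1 and the pGS-40F cGMP biosensor. Stimulation uses hNppA at 0.1 nM final; luminescence is taken at baseline and 20 min post-agonist.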
NIH3T3 tox – Cytotoxic Profiling in NIH 3T3 Cell Line of Diverse Libraries Using Quantitative High-Throughput Screening; hit rate 4.3% among 94,000; AID 1345082, 2018; NIH 3T3 viability, CellTiter-Glo ATP luminescence, 48-72 h; Potency, µM (titrated, usually from 96.7 µM), actives largely listed as inhibitors; further: nearly all actives have a fitted effect of over 55% in size
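Mouse fibroblast NIH 3T3 cells, 400 per well, received compound via pintool and were incubated for 48 or 72 hr prior to CellTiter-Glo ATP luminescence measurement.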
Luciferase inh – Firefly luciferase inhibition profiling of diverse chemical library using quantitative high-throughput screening; purified P. pyralis luciferase, luminescence, biochemical; Luciferin 4-monooxygenase (Photinus pyralis), P08659; Potency, µM (highest dose often 115 µM), most hits filed as inhibitors; hit rate 2.5% among 76,000; further: nearly all actives have a fitted effect of over 65% in size
Target sequence (P08659 whole entry, looked up): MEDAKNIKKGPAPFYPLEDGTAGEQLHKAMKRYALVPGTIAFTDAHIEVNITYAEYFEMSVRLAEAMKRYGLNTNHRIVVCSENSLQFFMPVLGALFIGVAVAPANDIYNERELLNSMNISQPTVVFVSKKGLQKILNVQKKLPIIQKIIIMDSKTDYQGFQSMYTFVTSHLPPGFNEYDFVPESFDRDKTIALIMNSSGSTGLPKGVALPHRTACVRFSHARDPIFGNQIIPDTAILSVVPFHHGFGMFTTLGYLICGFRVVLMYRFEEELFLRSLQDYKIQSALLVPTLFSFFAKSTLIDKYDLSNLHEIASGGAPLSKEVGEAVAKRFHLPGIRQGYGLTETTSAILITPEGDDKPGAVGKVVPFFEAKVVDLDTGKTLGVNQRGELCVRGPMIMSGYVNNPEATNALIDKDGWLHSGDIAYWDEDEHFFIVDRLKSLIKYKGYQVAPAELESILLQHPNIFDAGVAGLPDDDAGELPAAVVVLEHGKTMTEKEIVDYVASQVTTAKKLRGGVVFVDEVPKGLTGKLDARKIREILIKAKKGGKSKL
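Luminescence read by CCD imaging after purified firefly luciferase (10nM final) was added to substrate buffer holding 10uM D-luciferin and 10uM ATP, pH 7.5, pre-dosed with compound.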
GPT2 inh – Primary qHTS assay for inhibitors of Glutamate pyruvate transaminase 2 (GPT2); Alanine aminotransferase 2 (Homo sapiens), Q8TD30; Potency, µM (doses to about 57.7 µM), actives largely listed as inhibitors; hit rate 0.25% among 100,000; Recombinant GPT2, coupled pyruvate oxidase/HRP Amplex Red fluorescence; further: nearly all actives have a fitted effect of over 60% in size
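Inhibition is scored from Amplex Red fluorescence generated when pyruvate oxidase and HRP act on pyruvate released by GPT2. Reactions contain 10ng/uL enzyme, 250uM a-KG and 2mM L-alanine and run 30 min at room temperature.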
Of the large screens only hits and unclear results are named; the others gave an inactive call. Only some compounds are listed: those with a hit (about 10% of all), similar ones and a draw of the others. Unless noted, the call rests on the fitted dose curve; in most records, active means well fitted curve in the direction sought with a large enough effect; inconclusive means small, poorly fitted or top-dose-only effect, or another doubt; inactive means no such curve, though single readings can be large; an effect the other way counts as inactive or inconclusive.

Cc1cc(Cn2cc3c4c(cccc42)[C@H](CC(C)C)N[C@H](C(=O)O)C3)no1	none
O=C(Nc1ccccc1)c1nc2c(o1)CCN(Cc1ccc(F)c(Cl)c1)CC2	HEK cytotox inconclusive, hNpr1 antagonist 3.98µM, NIH3T3 tox inconclusive, Luciferase inh 8.91µM
Cc1cc(O)c2c(c1)C(=O)c1cc(O)cc(O)c1C2=O	none (no result: HEK cytotox, hNpr1 antagonist, NIH3T3 tox, Luciferase inh)
O=C(NC1CCCN(c2cc(-c3ccc(F)cc3)[nH]n2)C1)c1ccc(Br)o1 (centres undefined)	HEK cytotox 32µM, NIH3T3 tox inconclusive, Luciferase inh inconclusive
Cc1cccc(C(=O)N2CCCOCCNC(=O)[C@@H]3CCCC[C@@H]32)c1	GPT2 inh inconclusive
CC1Oc2ccc(NC(=O)c3ccc(F)cc3F)cc2CN(CCc2ccccc2)C1=O (centres undefined)	HEK cytotox inconclusive
CCCNC(=O)N(C1CCOCC1)C1CCN(C(=O)c2cc(Cl)ccc2OC)CC1	NIH3T3 tox inconclusive
CN1CC[C@H](c2nc3ccccc3[nH]2)C1	NIH3T3 tox inconclusive
O=[S+]([O-])(Nc1ccccc1)c1ccc2c(c1)OCCN(Cc1ccccn1)C2	HEK cytotox 70.8µM, NIH3T3 tox inconclusive
COc1ccc(CN2C(=O)[C@@H]3C[C@@H](CN3Cc3ccccc3OC)Oc3ccccc32)cc1	none
COc1ccc(C(=O)N2CCc3nc(-c4ccc(Cl)cc4)nc(-c4ccccc4)c3C2)cc1	HEK cytotox 40µM, NIH3T3 tox inconclusive
COc1ccc(C(=O)NCCn2ccn3nc(-c4cc(C)ccc4C)cc3c2=O)c(OC)c1	HEK cytotox 39.8µM, NIH3T3 tox inconclusive
COCC(=O)N1CC[C@@H]2[C@H]1C(=O)N(c1ccc(OC)cc1)C(=O)N2Cc1ccccc1	none
Cn1ncc2c(C(=O)Nc3ccc(F)cc3)cc(-c3ccccc3C(F)(F)F)nc21	HEK cytotox 28µM, NIH3T3 tox inconclusive (no result: hNpr1 antagonist, Luciferase inh, GPT2 inh)
O=C(Cc1ccc(Br)cc1)N1CCCN(C(=O)C2CC2)c2ccccc21	HEK cytotox inconclusive, NIH3T3 tox inconclusive
O=C(c1cccc(F)c1)N1CCCC(n2cc(-c3nc(-c4ccccc4)no3)nn2)C1 (centres undefined)	HEK cytotox inconclusive, hNpr1 antagonist inconclusive, NIH3T3 tox inconclusive, Luciferase inh inconclusive
O=C(c1cc2cn(C3CC3)cc2s1)N1CCN(c2ccccn2)CC1	HEK cytotox inconclusive, Luciferase inh inconclusive
COc1ccc(-c2nc(C(C)C)nc3c2CCN(C(=O)c2cccc(Cl)c2)CC3)cc1	HEK cytotox inconclusive, NIH3T3 tox 45µM
CC(=O)N1CCCC(C(=O)N2CCC3(CC2)CC(=O)Nc2ccccc2O3)C1 (centres undefined)	none (no result: hNpr1 antagonist, Luciferase inh)
COC(=O)c1cn([C@H]2CO[C@H]3[C@@H]2OC[C@H]3OC(=O)Nc2ccc(C(C)(C)C)cc2)nn1	none
COc1cccc(CCC2CCCN(C(=O)c3ccc(OC)o3)C2)c1 (centres undefined)	HEK cytotox 35µM, NIH3T3 tox inconclusive
CCCCNC(=O)[C@H]1CCC[C@H]1NC(=O)c1ccncc1	none
CC(C)(C)COC(=O)N1C[C@@H](CO)[C@@H]2Oc3c(F)cccc3[C@@H]21	HEK cytotox inconclusive, NIH3T3 tox 31.6µM (no result: hNpr1 antagonist, Luciferase inh, GPT2 inh)
c1ccc(-c2ccccc2Nc2cnc3ccc(N4CCOCC4)nn23)cc1	HEK cytotox 89µM, NIH3T3 tox inconclusive
Cc1cc2cc(-c3c(C)noc3C)nc(NC3CCN(C)CC3)c2o1	HEK cytotox 100µM, NIH3T3 tox 35.5µM
Cc1cc(C(=O)NCC2Cn3cccc3CN2Cc2ccccc2)n[nH]1 (centres undefined)	HEK cytotox inconclusive, Luciferase inh inconclusive
COc1ccc(C(=O)N2CCC(N3C(=O)C(O)C34CCCCC4)CC2)c(OC)n1 (centres undefined)	none
Cn1ncc2c(C(=O)NCc3ccc(C(F)(F)F)cc3)cc(-c3ccccc3C(F)(F)F)nc21	HEK cytotox 17.8µM, NIH3T3 tox inconclusive (no result: hNpr1 antagonist, Luciferase inh, GPT2 inh)
COc1cccc(C(=O)N2CCCN(c3cc(-c4ccc(Cl)cc4)[nH]n3)CC2)c1	HEK cytotox inconclusive, hNpr1 antagonist inconclusive, NIH3T3 tox inconclusive
COc1ccc2c(c1)CCN=C2C[C@H]1CN(C(=O)NC(C)C)CC[C@H]1CC(=O)O	none
O=C(NCc1ccccc1)c1cnc2n1CCN(CCCc1ccccc1)CC2	HEK cytotox inconclusive, NIH3T3 tox 25µM
O=C(Cn1ccn2nc(-c3ccc(F)cc3)c(CO)c2c1=O)Nc1ccccc1F	HEK cytotox inconclusive
COc1ccc(CC(=O)NC2CCCc3c2[nH]c2c(Cl)cccc32)cc1 (centres undefined)	HEK cytotox inconclusive, NIH3T3 tox 25.1µM
O=C(C1CCCN(Cc2cccc(-c3cccs3)c2)C1)N1CCCC1 (centres undefined)	HEK cytotox 71µM, NIH3T3 tox inconclusive (no result: hNpr1 antagonist, Luciferase inh)
CC1(C(=O)NCc2ccc(F)cc2)CCCc2cnc(Nc3cccnc3)nc21 (centres undefined)	NIH3T3 tox inconclusive
Cc1ccc(-c2cc3c(=O)n(CCNC(=O)Cc4ccccc4Cl)ccn3n2)c(C)c1	Luciferase inh 2.51µM
O=C(c1nccc2ccccc12)N1CCc2c(nc(-c3ccccc3)[nH]c2=O)C1	HEK cytotox 25.1µM, NIH3T3 tox inconclusive
COCC(=O)N1CCN(c2nccc(Nc3ccc(OC)cc3)n2)CC1	HEK cytotox inconclusive, NIH3T3 tox inconclusive (no result: hNpr1 antagonist, Luciferase inh)
COc1ccc(CN2CCNc3cc(Nc4ccccc4)ncc3C2)cc1	HEK cytotox 70.8µM, NIH3T3 tox inconclusive
O=S(=O)(c1ccccc1F)N1CCC(CCc2nc(C3CCOCC3)no2)CC1	HEK cytotox 45µM, NIH3T3 tox inconclusive (no result: hNpr1 antagonist, Luciferase inh)
CC(=O)N[C@H]1CN(S(=O)(=O)c2ccc(C)c(F)c2)C[C@@H]1C(C)C	HEK cytotox inconclusive
CN1CCC(NC(=O)C2(C)CCCc3cnc(NCc4ccccc4)nc32)CC1 (centres undefined)	HEK cytotox inconclusive
